Screening data as filed in PubChem.
Only a selection was taken, and hits are over-represented in it overall.
Dicer inh: inhibitors of Dicer pre-microRNA processing, primary screen, biochemical, cat-ELCCA, chemiluminescence; cat-ELCCA pre-miR-21 Dicer processing; active compounds read high; z-score at 25 µM; 47,000 tested, 6% active; in the data active = z-score above about 3, passing the limit was not always enough;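 note: plate controls were vehicle for no effect and no enzyme for full effect; higher signal means more uncleaved substrate so more Dicer inhibition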
* marks the source's active call; other numbers are inactive results.

SMILES	Dicer inh
C=CCOC(=O)C1=C(C)NC2=C(C(=O)CC(C)(C)C2)C1c1cc(Br)c(O)c(OCC)c1 (centres undefined)	1.7
Nc1nc2nc(-c3cccc(Br)c3)cc(C(F)(F)F)n2n1	4.9*
CN(/N=C/c1ccc(O)cc1O)c1ncc(Cl)cc1C(F)(F)F	12*
CCNS(=O)(=O)c1cc2c(c([N+](=O)[O-])c1)-c1c(cc(S(=O)(=O)NCC)cc1[N+](=O)[O-])C2=O	1.2
Oc1cc(O)c2c(c1)O[C@H](c1ccc(O)c(O)c1)[C@@H](O)C2	-2.3
Cn1nnnc1SCCNCc1ccccc1Cl	-0.29
Cn1c2c(c(=O)n(C)c1=O)C(c1ccsc1)C1=C(N2)c2ccccc2C1=O (centres undefined)	7.8*
N#C/C(=N\OS(=O)(=O)c1ccc(Cl)cc1)S(=O)(=O)c1cccs1	-0.56
O=C1NC(c2ccco2)Nc2sc3c(c21)CCN(Cc1ccccc1)C3 (centres undefined)	-0.79
Cc1cccn2cc(-c3ccccc3Cl)nc12	0.28
COc1ccc2c(c1OC)C(=O)OC2CC(=O)c1ccc(C)cc1 (centres undefined)	2.3
CCN1C2=C(C(=O)CCC2)C(c2ccc(O)c(Br)c2)C2=C1CCCC2=O	0.27
COc1ccc(C(=O)Nc2sc3c(c2C(N)=O)CCCC3)cc1Br	0.84
CC(C)NC(=O)CSc1nccc(-c2cccs2)n1	0.49
Clc1ccc(SC/C=C/CSc2ccc(Cl)cc2)cc1	-0.63
COc1ccc(-c2[nH]ncc2CN2CCC(O)(c3ccc(Cl)cc3)CC2)cc1	0.38
Cc1cccc(Oc2coc3cc(OC(=O)c4cccnc4)ccc3c2=O)c1	-0.67
CCOC(=O)[C@@H](N)Cc1ccccc1	-0.77
CCN(Cc1ccccc1)c1nc2c(c(=O)n(C)c(=O)n2C)n1CCO	-1.6
Nc1ccc2oc(-c3ccc(F)cc3)nc2c1	3.7*
Cc1onc(-c2ccccc2)c1C(=O)NCCNC(=O)c1c(-c2ccccc2)noc1C	1.2
CN(C)c1nc(Oc2ccc(=O)n(C)n2)nc(N2CCOCC2)n1	-1
Cc1nnc(C(C)C)n1C1CC2CCC(C1)N2CC[C@H](NC(=O)C1CCC(F)(F)CC1)c1ccccc1 (some centres undefined)	-0.69
CC(C)CC(=O)N1c2ccccc2NC2=C(C(=O)CC(C)(C)C2)C1c1cccnc1 (centres undefined)	0.82
COc1oc(-c2cccc(C)c2)nc1C(F)(F)F	3.6*
SMILES	Dicer inh
COc1cc(N)c(Cl)cc1C(=O)OCCN1CCCCC1	-0.67
CCn1cc(C(=O)O)c(=O)c2cc(Cl)ccc21	1.3
CN1CCN2c3ccccc3Cc3ccccc3C2C1 (centres undefined)	-0.38
O=S(=O)(c1ccc(F)cc1)N1CCC(N2CCCC2)CC1	2.3
Nc1nc(-c2ccc(Cl)cc2)nn1S(=O)(=O)c1ccccc1	1.8
Cc1onc(-c2ccccc2)c1C(=O)n1cccc1	-0.05
COc1cccc(C2C3=C(Nc4c2c(=O)n(C)c(=O)n4C)c2ccccc2C3=O)c1 (centres undefined)	-1.4
Cc1ccc(S(=O)(=O)NC2=NCN(Cc3ccccc3)CN2)cc1	4.6*
Cc1ccc(S(=O)(=O)O/N=C(\N)CC(=O)Nc2cc(C(F)(F)F)ccc2Cl)cc1	0.93
CC1(C)CC(=O)c2c(S(C)(=O)=O)sc(Br)c2C1	-1.3
Cc1cccc(-c2nc(N)nc(N)n2)c1	-0.46
Cc1ccc(CN2C(=O)C(O)(CC(=O)c3cccs3)c3cc(Cl)ccc32)cc1 (centres undefined)	1.4
CC1c2ccsc2CCN1S(=O)(=O)c1cc(C(F)(F)F)cc(C(F)(F)F)c1 (centres undefined)	0.66
Clc1ccc(Cl)c(Sc2ncnc3ccsc23)c1	0.52
C/C(=N\OC(=O)c1ccc(Cl)cc1)c1ccn(S(=O)(=O)c2ccc(Cl)cc2)c1	11*
CCOc1cc(-c2ccc(OC)c(OC)c2)cc(=O)c2c(C)oc(C)c12	-0.56
Nc1nc2c(C(=O)N3CCOCC3)nnn2c2ccccc12	0.86
CCn1c2ccccc2c2nnc(SCC(=O)Nc3nccs3)nc21	-0.25
Oc1ccccc1C=NCC1CCC(CN=Cc2ccccc2O)CC1 (centres undefined)	-0.73
CC1C/C(=N\Nc2ccc(I)cc2)c2cc(Cl)ccc2S1(=O)=O (centres undefined)	4*
C=CCOc1cc(=O)[nH]c2ccccc12	4.7*
CCOC(=O)C1=C(C)NC(=O)NC1c1c(C)nn(C)c1Cl (centres undefined)	-1.5
Cc1cccc(NC(=O)c2ccccc2)n1	0.52
CCc1ccc(CN2CCN(C3CCCC(C)C3)CC2)cc1 (centres undefined)	3*
